# PfHsp90 yeast 2 – reduces growth (ATP signal) of yeast expressing P. falciparum Hsp90 | AID 504621 | inhibition, % at 9.4 µM | S. cerevisiae expressing PfHsp90, BacTiter-Glo ATP, 48 h; yeast lacking PDR1 and PDR3 efflux regulators | actives 0.32% (n = 310,000);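 active = every replicate shows inhibition above about 80%, whatever the replicate mean, limit read from the data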;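 note: 0% = DMSO neutral controls and 100% = 20 µM radicicol positive controls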
# tim10-1 inh – inhibits growth of tim10-1 mutant yeast | inhibition, % at 20 µM | S. cerevisiae tim10-1 ts strain growth, BacTiter-Glo, 24 h | actives 2.2% (n = 330,000);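 active = inhibition of at least 40%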;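 note: mutant grown at 25 °C; 0% = DMSO wells with yeast and 100% = wells holding no yeast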
# tim23-1 inh – inhibits growth of tim23-1 mutant yeast; actives 1.3% (n = 330,000); inhibition, % at 20 µM; S. cerevisiae tim23-1 growth, BacTiter-Glo luminescence, 24 h;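 active = growth inhibition of the mutant yeast at or above 50%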;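 note: temperature-sensitive mutant grown at 25 °C; plate controls were DMSO-treated mutant yeast for no effect and medium wells lacking yeast for full effect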
# TIM10 inh – TIM10 yeast growth inhibition; inhibition, % at 10 µM; actives 1.4% (n = 330,000); S. cerevisiae TIM10 strain growth, BacTiter-Glo luminescence, 24 h;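 active = inhibition of 40% or more at the single tested concentration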;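 note: wild-type TIM10 isogenic control strain grown at permissive 25 °C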
# NALP3 yeast inh – NALP3 inhibition in yeast; Yeast reconstituted NLRP3/ASC/caspase-1, beta-gal luminescence, 24 h; inhibition, % at 10 µM; actives 0.39% (n = 330,000); AID 2825;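 active = inhibition of 50% or more; inactive = inhibition below 50%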;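 note: plate controls were induced DMSO wells for no effect and uninduced yeast grown without galactose for full effect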
# SKKanGAS inh – blocks kanamycin growth of S. pyogenes SKKanGAS strain; BacTiter-Glo, 6 h; inhibition, % at 7.5 µM; actives 1.3% (n = 300,000);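 active = mean replicate score, as percent of positive control median, at least 50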;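 note: strain carries kanamycin resistance gene driven by streptokinase promoter and grows in 40 µg/ml kanamycin; loss of luminescence reflects streptokinase promoter inhibition or plain growth inhibition; 0% = median of DMSO wells and 100% = positive control at its reference dose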
# tim10 confirm – confirmation of TIM10 yeast growth inhibitors. shares compounds with TIM10 inh. S. cerevisiae tim10 strain growth, BacTiter-Glo luminescence, 24 h. inhibition, % at 10 µM. actives 63% (n = 4,600). AID 463215;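 active = inhibition of yeast growth at or above a set limit in either of two replicates at 10 µM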;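 note: this counterscreen used the strain with wild-type TIM10; 0% = yeast with DMSO and 100% = medium wells lacking yeast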
# An asterisk follows results filed as active; / = not tested or not shown. This is a sample that favours compounds with a hit; in the whole collection about 4.6% have one here.
SMILES,PfHsp90 yeast 2,tim10-1 inh,tim23-1 inh,TIM10 inh,NALP3 yeast inh,SKKanGAS inh,tim10 confirm
Cc1cc(-c2ccc(N3CCOCC3)cc2)nc2ccccc12,-17.7,28.4,47.6,57.8*,24.9,-4.1,63.9*
Nc1cc(OC(=O)c2cccs2)nn1S(=O)(=O)c1ccccc1,-12.0,37.2,15.2,54.7*,0.4,3.5,1.3
CCOC(=O)COn1c(=O)c(-c2cccs2)[n+]([O-])c2ccccc21,-12.4,37.1,48.4,41.8*,8.6,-0.1,-28.2
Fc1ccc(CNCC2CCCO2)cc1 (stereo unspecified),1.8,0.1,-0.1,96.6*,26.3,-0.1,-10.4
CC(=O)c1ccccc1NC(=O)CSc1nnc2ccccn12,/,-16.3,-4.4,-2.6,21.8,-1.3,/
COc1cc(/C=C/C(=O)c2ccc(F)cc2)cc(OC)c1OC,10.9,39.3,48.4,41.9*,-14.6,-4.0,42.0*
Nc1c(C(=O)Nc2ccccc2F)sc2nc(-c3ccco3)ccc12,-44.2,17.8,6.0,41.0*,8.8,11.0,18.9
CCC(C)(C)c1nnc(NC(=O)c2ccc([N+](=O)[O-])cc2)s1,-2.4,11.1,10.9,-2.2,-9.5,-1.9,/
C/C(=N\O)c1cc(Cl)ccc1O,-17.3,5.1,-9.1,19.7,-22.0,1.3,/
O=C1C(=C2SCCCS2)CC/C1=C\c1ccc(F)cc1,7.6,-28.3,18.4,41.9*,25.4,16.3,40.7*
C=CCn1c(CNC(=O)c2ccccc2F)nnc1SCC(=O)N1CCOCC1,-2.9,0.6,1.3,-3.7,10.5,13.0,/
Cc1ccc2cc3cc(C(=O)NCCCN4CC(C)CC(C)C4)oc3nc2c1 (stereo unspecified),-29.4,25.1,26.0,61.4*,-11.4,1.7,26.6
C=CCn1c(-c2cc(-c3ccccc3)sc2N)n[nH]c1=S,7.3,16.3,4.0,48.4*,33.0,-11.3,30.1
COc1ccc(NC(=O)C(=O)NCC(c2ccco2)N2CCc3ccccc3C2)cc1OC (stereo unspecified),/,7.5,12.9,16.4,24.0,8.9,/
CCOC(=O)c1c(-c2ccccc2)oc2ccc(OCC)cc12,-2.1,18.4,-4.6,-5.5,11.4,1.6,/
CCC(C)(C)n1nnnc1C(c1cccnc1)N1CCCc2ccccc21 (stereo unspecified),5.1,38.5,34.7,40.2*,-0.9,-2.5,36.9*
Cc1c(C(=O)Nc2cccc([N+](=O)[O-])c2)sc2ncn(CC(=O)N3CCOCC3)c(=O)c12,7.8,7.3,-1.3,6.1,-0.5,5.5,/
CNc1nc(N)c([N+](=O)[O-])c(Nc2ccccc2OC)n1,-5.1,27.0,32.8,43.7*,31.0,7.1,52.2*
O=C(Nc1ccc(Cc2ccncc2)cc1)c1cccs1,-14.9,-0.6,33.6,41.3*,-16.7,1.0,-4.7
O=C(NC(=S)NCCC1=CCCCC1)c1cccnc1,3.6,39.2,42.8,54.1*,-37.5,0.9,48.3*
CCN(c1cccc(C)c1)S(=O)(=O)c1c(C)[nH]c(C)c1C(=O)N1CCCCC1,-5.7,18.8,4.6,4.5,6.6,-3.3,/
Cn1cccc1-c1cc(C(=O)N/N=C/c2ccccc2Cl)[nH]n1,15.4,1.5,5.7,3.6,14.1,5.5,/
COc1cccc(-n2c(=O)c3c(C)c(C(=O)N(C)C)sc3n(CC(=O)NCC3CCCO3)c2=O)c1 (stereo unspecified),5.0,-0.9,12.2,-14.5,12.3,-2.8,/
COc1ccc(Br)cc1CNC(=O)Nc1cccs1,/,29.3,13.2,50.8*,7.7,1.9,38.6*
Cc1cc(C)nc(N2CCC(C(=O)N3CCN(c4cc(Cl)ccc4C)CC3)CC2)n1,-18.2,29.2,33.0,46.8*,13.1,14.3,24.8
SMILES,PfHsp90 yeast 2,tim10-1 inh,tim23-1 inh,TIM10 inh,NALP3 yeast inh,SKKanGAS inh,tim10 confirm
COc1ccccc1N1CC(C)(C)C(=O)N(C(=O)c2ccc(C)cc2)C1=S,8.8,36.7,49.2,42.6*,28.3,2.5,44.9*
O=S(=O)(Nc1cccc(-n2cnnn2)c1)c1ccccc1F,-1.2,2.5,-3.4,3.9,19.6,1.2,/
CC(=O)Nc1ccc(N2C(=O)c3cccc(NC(C)=O)c3C2=O)cc1,-27.1,7.8,13.3,-10.9,-0.6,-4.6,/
CC(C)c1ccc(CCNC(=O)CSC(=S)N2CCCC2)cc1,-25.5,23.2,19.4,0.3,19.5,-4.8,/
O=C(Cc1ccc(Cl)cc1)N/N=C/c1ccncc1,-1.9,3.4,3.2,7.6,10.2,-2.6,/
Cc1ccc(Cn2c(=O)c3ccccc3n3c(CCC(=O)NCCN4CCOCC4)nnc23)cc1,0.8,6.2,-7.3,96.3*,14.9,-0.1,-7.3
CCOc1ccc(-c2noc(CCC(=O)NCC3CCCO3)n2)cc1OC (stereo unspecified),3.1,11.9,14.8,-7.8,2.8,6.2,/
CC(C)(C)c1cc(NCc2ccccn2)n2ncc(-c3ccccc3)c2n1,108.3*,28.2,43.0,51.9*,28.1,108.0*,42.4*
COc1ccccc1N1CCN(C(=O)c2cc(-c3ccc(F)cc3)on2)CC1,-3.2,30.3,49.3,27.5,19.3,-1.8,/
Cc1ccc2nc(-c3ccc(N4C(=O)CC(N5CCC(C(N)=O)CC5)C4=O)cc3)sc2c1 (stereo unspecified),/,18.3,15.3,42.1*,-7.6,-0.9,56.8*
COC(=O)Nc1ccc(S(=O)(=O)N2CCCC(C(=O)N3CC(C)OC(C)C3)C2)cc1 (stereo unspecified),11.0,11.3,-5.5,10.7,-2.2,-31.5,/
CCOc1ccc(NC(=O)CN2CC(c3ccccc3)CC2=O)cc1 (stereo unspecified),-6.9,14.6,22.8,13.6,0.6,-10.4,/
CCCCN1C(=O)NC(NC(=O)c2ccco2)(C(F)(F)F)C1=O (stereo unspecified),6.5,14.2,8.0,-0.9,2.4,4.7,/
N/C(Cc1cccc2ccccc12)=N\OC(=O)Cc1cccs1,-8.5,37.5,35.1,49.1*,5.9,3.0,37.8*
COc1ccc(C(=O)Nc2c3c(nn2-c2ccc(Cl)cc2)CS(=O)(=O)C3)cc1,14.4,5.1,9.1,5.9,17.5,-3.7,/
O=[N+]([O-])c1ccc(/C=N/Nc2ncccc2[N+](=O)[O-])s1,1.9,23.2,3.3,14.4,0.6,11.9,/
CC(C)CC(=O)NC(=S)Nc1cccc(NC(=O)c2ccccc2)c1,-30.0,30.3,29.8,46.7*,-0.4,-16.0,33.3*
CCN(C(=O)c1cc2cc3ccc(C)cc3nc2o1)c1ccc(OC)cc1,0.8,35.5,38.2,44.4*,20.2,7.7,-8.7
CN(C)C(=O)C1C2NC(=S)N(c3cccc(Cl)c3)C1(C)Oc1ccc(Cl)cc12 (stereo unspecified),19.7,9.1,15.6,-11.4,11.8,1.6,/

# Source: PubChem BioAssay (several laboratories)
